Bioassay records as filed in PubChem BioAssay.
A selection: hits, their analogues and other compounds. The true share with any hit is near 3.1%.
Pin1 inh = inhibitors of human Pin1; Potency, µM (top dose mostly 115 µM), most hits filed as inhibitors; AID 504891; 0.009% of 390,000 active; Q13526; Pin1 FP peptide displacement, HiFluor488, 10 min; active = well fitted inhibition curve with a large enough effect in the polarisation, with a control signal flat, not every such curve was filed as active; inconclusive = small, poorly fitted or top-dose-only effect, or effect the other way, or a change in a side signal; inactive = no such curve, though single readings can be large or run the other way; the % refers to the polarisation
VDR inhibitor = vitamin D3 receptor (human) inhibition; AID 504847; Potency, µM, hits mostly inhibitors; P11473; VDR-SRC2-3 peptide fluorescence polarization, 2 h; 0.93% of 400,000 active
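The screen uses fluorescence polarization to detect compounds that interfere with recruitment of the SRC2-3 coactivator peptide to VDR; plates are read after 2 h at room temperature.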
S-ASM inh = blocks human secretory acid sphingomyelinase; P17405; placental ASM, HMU-PC fluorogenic substrate, 60 min; Potency, µM (series often up to 57.5 µM), usual class: inhibitors; 0.006% of 340,000 active; AID 504937
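Human placenta-derived ASM preincubated with compound 10 min at room temperature, then reacted with 9 uM (final) fluorogenic HMU-PC substrate for 60 min at 37 C. Stop solution raises pH to 10; fluorescence read at Ex 386/Em 447 nm.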
Tb PFK inh = blocks T. brucei phosphofructokinase. T. brucei PFK, ADP-Glo luminescence. AID 485367. 0.17% of 330,000 active. Potency, µM (doses to about 57.5 µM), hits mostly inhibitors; also: nearly all actives have a fitted effect of over 60% in size
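1.25 nM PFK with 0.5 mM F6P and 0.1 mM ATP in 0.1 M TEA pH 8.0, 5 mM MgCl2, incubated 45 min at room temperature; ADP measured by ADP-Glo luminescence; compounds titrated up to 57 uM.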
PLK1 PBD block = inhibitors of human PLK1 polo-box domain binding; Plk1 PBD binding of FITC phosphopeptide, fluorescence polarization; 2.8% of 360,000 active; AID 720504; Potency, µM, actives largely listed as inhibitors; P53350; also: series mostly up to about 57 µM; nearly all actives have a fitted effect of over 65% in size
Target sequence (P53350 whole entry, looked up, the tested form may be a part): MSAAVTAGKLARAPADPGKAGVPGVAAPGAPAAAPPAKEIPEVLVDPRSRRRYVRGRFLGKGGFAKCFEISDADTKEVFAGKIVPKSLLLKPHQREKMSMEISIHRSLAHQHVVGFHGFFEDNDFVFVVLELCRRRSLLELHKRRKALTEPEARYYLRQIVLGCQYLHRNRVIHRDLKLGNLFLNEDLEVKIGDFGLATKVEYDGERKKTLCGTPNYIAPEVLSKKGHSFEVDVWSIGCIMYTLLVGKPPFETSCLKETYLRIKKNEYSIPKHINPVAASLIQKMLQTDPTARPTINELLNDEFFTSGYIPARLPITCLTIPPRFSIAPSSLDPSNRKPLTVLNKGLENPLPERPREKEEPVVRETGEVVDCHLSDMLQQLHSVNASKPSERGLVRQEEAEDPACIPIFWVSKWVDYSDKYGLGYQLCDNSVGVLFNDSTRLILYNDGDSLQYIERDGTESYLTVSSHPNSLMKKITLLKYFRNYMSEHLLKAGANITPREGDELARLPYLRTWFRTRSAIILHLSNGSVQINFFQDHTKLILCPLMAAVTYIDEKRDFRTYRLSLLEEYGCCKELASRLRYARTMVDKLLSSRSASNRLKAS
TDP1 block = blocks human tyrosyl-DNA phosphodiesterase 1; Q9NUW8; recombinant TDP1, AlphaScreen DNA substrate cleavage; Potency, µM (doses to about 130 µM), most hits filed as inhibitors; 0.28% of 350,000 active; AID 485290; also: nearly all actives have a fitted effect of over 40% in size
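Recombinant E. coli-expressed Tdp1 (1 nM) preincubated with compound 15 min at RT, then 5'-biotin/3'-phosphotyrosine-FITC DNA substrate (15 nM) added for 5 min. AlphaScreen beads (10 ug/ml) added, 10 min RT; tyrosine-FITC cleavage read as signal loss.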
A number is an active result; 0 = inactive; ? = inconclusive; - = no result shown; ! = not active in a repeat; [ ] = dose if it differs, or a comment. Unless noted, calls follow the shape of the dose curve; as a rule, active = well fitted curve in the direction sought with a large enough effect; inconclusive = small, poorly fitted or top-dose-only effect, or another doubt; inactive = no such curve, though single readings can be large; an effect the other way counts as inactive or inconclusive.

SMILES	Pin1 inh	VDR inhibitor	S-ASM inh	Tb PFK inh	PLK1 PBD block	TDP1 block
Cc1nnsc1S(=O)(=O)c1ccccc1	0	0	0	0	0	-
CCOc1ccccc1NC(=O)CCS(=O)(=O)c1ccc(Br)cc1	?	0	0	?	29.9µM	-
O=C(O)c1cc([N+](=O)[O-])ccc1NCc1ccccn1	0	0	0	0	0	0
O=c1[nH]c(=S)[nH]c2scc(-c3ccc(Br)cc3)c12	0	0	0	-	27µM	-
CCOc1ccc(N(Cc2cc3cc(C)ccc3[nH]c2=O)C(=O)c2cccc(Cl)c2)cc1	0	0	-	-	-	0
CN(C)S(=O)(=O)c1cccc(-c2nnc(SCc3cc(Cl)cc4c3OCOC4)n2N)c1	0	?	0	0	9.47µM	0
CCn1cc2nc(SCC(=O)Nc3cc(OC)ccc3OC)n(Cc3ccc(Cl)cc3)c(=O)c2n1	0	0	-	-	-	0
O=C(Nc1ccccc1)Nc1ccc2snnc2c1	0	0	0	?	0	0
CCC(=O)N(Cc1ccco1)Cc1cc2cccc(C)c2n2nnnc12	0	0	0	0	0	0
COc1ccc(COC(=O)c2c(C)nn(-c3ccccc3)c2Cl)cc1	0	0	0	0	0	56µM
O=C(CSc1nnc(CN2CCOCC2)n1-c1ccc(Cl)cc1)N1CCc2ccccc21	0	79.4µM	0	-	0	-
COc1ccccc1NC(=O)N1CCN(c2nnc(C)c3c(C)n(-c4ccccc4)nc23)CC1	?	0	-	-	-	0
COc1cc(-c2nn3c(Cc4ccccc4)nnc3s2)cc(OC)c1OC	0	0	0	0	27µM	0
c1ccc(CNc2ncncc2-c2ccc3c(c2)OCO3)cc1	-	28µM	-	-	-	-
Cc1ccc2occ(CC(=O)Nc3c(C(=O)Nc4ccc(Cl)cc4)oc4ccccc34)c2c1	0	0	-	-	-	0
CCC(=O)c1ccc(OCCSc2ncccn2)cc1	0	0	0	0	27µM	0
COc1cccc(C2c3c(ncn(-c4ccccc4SC)c3=N)Oc3ccc4ccccc4c32)c1 (stereo not drawn)	0	-	-	-	-	0
COc1ccc(/C=C2\SC(=S)N(CCCC(=O)NNC(=O)c3ccccc3O)C2=O)cc1	0	0	0	0	24µM	0
O=C(O)c1ccc(NC2=C/C(=N/S(=O)(=O)c3ccccc3)c3ccccc3C2=O)cc1	0	?	0	0	11µM	0
CC1CCc2c(sc(NC(=O)C3CCCO3)c2C#N)C1 (stereo not drawn)	0	0	0	0	0	0
CCOC(=O)C1=C(C)OC2(O)c3ccccc3C(=O)C12O (stereo not drawn)	-	5µM	0	0	0	0
Cc1ccccc1OCC(=O)N/N=C1\SCC(=O)N1Cc1ccccc1	0	0	0	0	27µM	0
CCc1cc2c(=O)c(-c3nc4ccccc4n3C)coc2c(CN2CCN(C)CC2)c1O	0	0	0	?	0	50µM
Cc1ccc2c(C)nc(Nc3nc(CSc4nnc(C)s4)cc(=O)[nH]3)nc2c1	0	0	0	0	0	0
O=C(O)c1ccc(N2C(=O)c3cccc4c(C(=O)O)ccc(c34)C2=O)cc1	?	0	0	0	0	2.82µM
SMILES	Pin1 inh	VDR inhibitor	S-ASM inh	Tb PFK inh	PLK1 PBD block	TDP1 block
CC[C@H](C)[C@H](NC(=O)[C@H](CCC(=O)O)NC(=O)CNC(=O)[C@@H](NC(=O)[C@H](CCC(=O)O)NC(=O)[C@H](CCC(=O)O)NC(=O)[C@H](CC(C)C)NC(=O)CNC(=O)[C@@H]1CCCN1C(=O)[C@H](CCC(=O)O)NC(=O)[C@@H](N)[C@@H](C)O)C(C)C)C(=O)N[C@@H](CCC(=O)O)C(=O)N[C@@H](CCC(N)=O)C(=O)N[C@@H](CCCCN)C(=O)N[C@@H](CCC(N)=O)C(=O)N[C@@H](CC(C)C)C(=O)N[C@@H](CCC(N)=O)C(=O)O	-	0	-	-	-	0
Nc1ccc2c3c(cccc13)C(=O)N(c1ccccc1)C2=O	?	0	0	0	1.34µM	0
CCOc1cc(/C=C(\C#N)C(=O)Nc2cccc(C(=O)O)c2)ccc1OCc1ccccc1Cl	?	?	0	0	21µM	79µM
CCOC(=O)C1=C(C)N=c2s/c(=C\c3ccc(OCC(=O)O)cc3)c(=O)n2C1c1ccc(OC(C)C)cc1 (stereo not drawn)	?	50µM	0	0	24µM	0
CCOc1ccc(C(=O)N/N=C/c2ccc(-c3ccc(S(=O)(=O)Nc4ncccn4)cc3)o2)cc1	-	0	0	0	0	0
CCc1ccccc1NC(=O)Nc1nnc(N(C)Cc2ccccc2)s1	0	0	-	-	-	0
O=C(Nc1ccccc1)c1ccc(Nc2c([N+](=O)[O-])cc([N+](=O)[O-])c3ccccc23)cc1	0	0	0	0	0	0
COc1ccc(OC)c(-c2c3c([nH]c(=S)c2C#N)CCCC3)c1	0	0	0	0	26.7µM	0
O=C(C1CC1)N(CCN(Cc1ccccc1)C(=O)C1CC1)Cc1ccccc1	0	0	0	0	27µM	0
N#CC1=C(N)NC(=S)C(C(N)=O)C1c1ccc(Cl)cc1Cl (stereo not drawn)	0	22µM	0	0	19µM	0
Cc1c(C(=O)O)c(O)cc2c1C(=O)c1c(O)c([C@H]3O[C@H](CO)[C@@H](O)[C@H](O)[C@H]3O)c(O)c(O)c1C2=O	-	0	-	-	-	0.71µM!
CSc1nc(-c2ccco2)cc(C(F)(F)F)c1C#N	0	0	0	0	17µM	0
O=C(Nc1cccc(C(=O)O)c1)Nc1ccccc1Cl	0	0	0	0	0	0
O=C1N=c2ccc([N+](=O)[O-])cc2=C1c1sc(=O)[nH]c1O	?	?	0	0	3.4µM	0
CS(=O)(=O)C1=NN2C(=N)/C(=C\c3ccc(OC(=O)c4ccco4)cc3)C(=O)N=C2S1	0	0	?	0	?	50µM
Cc1ccc(-n2ncc3c(NCCCN4CCOCC4)ncnc32)cc1C	0	0	-	-	-	0
O=C(NCc1ccc(Cl)cc1)c1cccnc1	0	0	0	0	24µM	0
COc1ccc(C(=O)CN2CCN(CCN3C(=O)c4cccc5cccc(c45)C3=O)CC2)cc1	0	?	0	-	18.9µM	-
Cc1noc(C)c1-c1ccc2ncnc(NC3CCCc4ccccc43)c2c1 (stereo not drawn)	0	-	-	-	-	0
O=S(=O)(O)c1cc(O)c2c(N=Nc3ccc(Nc4ccccc4)c4c(S(=O)(=O)O)cccc34)cc(S(=O)(=O)O)cc2c1	-	39.8µM	-	-	-	0
CN(C)C(=O)NC(Nc1cccc([N+](=O)[O-])c1)C(Cl)(Cl)Cl (stereo not drawn)	0	0	0	0	30µM	0
O=C(N/N=C/C=C/c1ccco1)/C(=C/c1ccccc1)NC(=O)c1ccccc1	?	?	0	0	29.9µM	0
CN(O)/C=C1\C(=O)Nc2ccccc21	0	0	0	0	0	0
COc1ccc(C=C2C(=O)OC(C)(C)OC2=O)cc1OC	0	0	0	0	13µM	0
O=C(c1ccccc1O)N(Cc1ccco1)Cc1ccco1	0	-	-	-	-	0
O=C(Nc1cc(C(F)(F)F)cc(C(F)(F)F)c1)c1cc(Cl)ccc1O	-	0	-	-	-	0
COC(=O)c1nc(NC(=O)C(C)C)n[nH]1	0	0	0	0	21µM	0
CC1=NN(c2ccccc2)C(=O)/C1=C\c1cn(-c2ccccc2)nc1C	0	0	0	0	0	0
